About 420 (0.61%) of roughly 69,000 compounds showed an effect of 50% or more. For the sample, strong results were picked, then their nearest neighbours and some compounds at random.
Biological target: T1, Histidine--tRNA ligase (Leishmania infantum) (UniProt A4I591)
T1 sequence (whole entry): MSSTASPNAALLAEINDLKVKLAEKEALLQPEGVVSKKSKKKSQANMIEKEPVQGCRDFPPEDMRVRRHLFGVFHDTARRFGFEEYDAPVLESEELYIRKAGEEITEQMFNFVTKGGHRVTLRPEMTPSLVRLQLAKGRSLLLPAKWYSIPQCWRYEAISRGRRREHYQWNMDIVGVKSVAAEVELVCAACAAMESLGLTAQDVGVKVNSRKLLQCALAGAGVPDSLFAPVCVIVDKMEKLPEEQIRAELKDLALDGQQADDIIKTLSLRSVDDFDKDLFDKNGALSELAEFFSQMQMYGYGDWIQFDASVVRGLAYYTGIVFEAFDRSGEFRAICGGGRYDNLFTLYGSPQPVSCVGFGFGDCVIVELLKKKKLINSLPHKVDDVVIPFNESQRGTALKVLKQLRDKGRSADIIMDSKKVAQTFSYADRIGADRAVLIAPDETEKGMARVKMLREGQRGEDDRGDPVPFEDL
Experiment: Leishmania infantum Histidine tRNA synthetase (LdHisRS)
Format: functional
Parameters: scale not given: in the data most compounds retested in dose-response had high values
Conditions: 30 µM

SMILES	Percent Effect
CCO[C@@H]1CC[C@H]2[C@H]1OCCN2S(=O)(=O)C1CC1	4.17%
Cn1ccnc1CC1CCCN(C(=O)Nc2cccn(C)c2=O)C1 (centres undefined)	17.3%
Cc1ccc(CN2CC[C@H]3[C@@H]2CCC(=O)N3CCN2CCCC2)s1	5.11%
COCc1nc2cc(NCc3ccc(C)o3)ccc2o1	102%
CCC1CN(CCNC(C)=O)CCN1CCOC (centres undefined)	4.76%
Cc1n[nH]c(SCC(=O)N2C[C@H]3CC[C@@H]2CN(c2ncccn2)C3)n1	9.38%
Cc1nc(CNCc2cccc(OC34CCCN(CC3)C4)c2)n[nH]1 (centres undefined)	24.7%
CN(C)C(=O)CN1CCCC1c1cccc(Cc2ccccc2F)n1 (centres undefined)	55.7%
COc1cc(CN2C[C@@H]3CNC(=O)[C@H](C)[C@@H]3C2)cc(OC)c1	21.1%
c1ccc(CN2C[C@@H]3CC[C@H](C2)N(Cc2nnc(C4CC4)o2)C3)cc1	34%
Cc1ccc(CN2CCN(C(=O)C3CCC3)[C@@H]3CS(=O)(=O)C[C@@H]32)cc1C	20.6%
c1ccc(Oc2cccc(OC34CCCN(CC3)C4)c2)cc1 (centres undefined)	51%
COc1cccc(CN2CCN(CC(C)C)C(=O)C2C)c1O (centres undefined)	98.9%
Cc1cnc(N2CCN(C)CC2)nc1-c1ccnn1C	7.84%
Cn1cc(C(C)(O)CNC(=O)c2cc(Br)cn2C)cn1 (centres undefined)	25.5%
COc1ccc(CN2CCO[C@H]3[C@H](Oc4ccccn4)CC[C@@H]32)cc1	25.7%
CC(C)(C)c1cc(NC(=O)CN2CCc3cncnc3C2)on1	19.6%
Cn1cc(C(=O)N[C@H]2CN(Cc3nccs3)[C@@H]3CCCO[C@H]23)cn1	28.6%
CN(C)CCO[C@H]1CN(Cc2ccc3c(c2)OCO3)[C@@H]2COC[C@H]12	17.1%
COCc1nc(CNc2cccc(-c3csc(C)n3)c2)cs1	-6.67%
Cc1cccc(Cl)c1NC(=O)Cn1cc(C(=O)O)ccc1=O	18.3%
COc1cccc(-c2ccc(CNC(=O)c3ccc(=O)n(C)c3)cc2)c1	14.6%

SMILES	Percent Effect
Cn1cc(-c2c(C#N)c(N)nc3c2CCc2[nH]ccc2-3)cn1	97.4%
COCc1nc2cc(NCc3ccc(CO)o3)ccc2o1	86.6%
COCCNC(=O)[C@H]1C[C@@H]2CCN(c3nncs3)C[C@H]2O1	5.77%
NC(=O)c1ccc(N2CCCCC2)c(NC(=O)c2ccc(Br)cc2)c1	20.4%
O=C(c1ccco1)N1CC[C@@H]2O[C@@H](COCCN3CCCC3)CC[C@@H]21	4.59%
Cc1cc(C(=O)N2C[C@H]3CC[C@@H]2CN(Cc2ccccn2)C3)nc(N)n1	-4.84%
CC(CCc1ccccc1F)C(=O)NS(=O)(=O)N(C)C(C)C (centres undefined)	19.5%
CN(C)[C@H]1COC[C@@H]2CN(Cc3ccc4c(c3)OCO4)C[C@@H]21	16.2%
Cc1cc(O)ncc1NS(=O)(=O)c1cccc(F)c1F	95.2%
Cc1ncc(CN2Cc3ccccc3O[C@]3(CC[C@H](CO)CC3)C2)cn1	11.1%
CC(C(=O)Nc1ccnn1C(C)C)N1CCc2nn(C)c(=O)cc2C1 (centres undefined)	25%
c1ccc(-n2cc(CNCC3CCCN3c3cccnn3)nn2)cc1 (centres undefined)	6.14%
CC(=O)N1[C@H](Cn2cncn2)C[C@@H]2CN(C(=O)c3ccoc3)CC[C@@H]21	13.5%
O=C(NC1CCCC1)N1C[C@H]2CN(c3ccccn3)C[C@@]2(C(=O)O)C1	3.92%
CCNc1cc(N2CCN(C(=O)c3ccc(OC)cc3)CC2)nc(C)n1	2.4%
CNC(=O)[C@H]1C[C@@H]2CN(S(=O)(=O)c3ccccc3)C[C@@H]2N1C(C)=O	14.2%
COc1ccsc1C(=O)Nc1cc(CN2CCOCC2)ccc1C	-11.1%
CCCn1cc(NC(=O)c2ccc(S(C)(=O)=O)cc2)ccc1=O	94.6%
CN(C)C(=O)CN1CC[C@H]2CN(C3CCOCC3)C[C@@H]2C1=O	11.7%
CN(C)S(=O)(=O)N1C[C@H]2CCC[C@@]2(COCc2ccccn2)C1	-17.6%
Cn1cc(NC(=O)NCc2ccoc2)ccc1=O	120%
Cc1nc(CN2C[C@@H]3CN(c4ncc(F)cn4)C[C@@H]3C2=O)cs1	19.7%

Reference: ChEMBL document CHEMBL3988442, “University of Dundee, Small-Polar-MMV Screening Library” (2021)
